# Compound activity as filed in PubChem.
# TIM10 inh = growth inhibitors of isogenic TIM10 control yeast, primary screen, counter-screen for tim10-1 yeast inhibitor project, luminescence, uHTS; 1.4% of 330,000 active; AID 463195, 2010; S. cerevisiae TIM10 strain growth, BacTiter-Glo luminescence, 24 h; inhibition, % at 10 µM;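 active means inhibition of 40% or more at the single tested concentration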;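 further: wild-type TIM10 isogenic control strain grown at permissive 25 °C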
# NALP1 yeast inh = NALP1 inflammasome inhibitors in reconstituted yeast, colorimetric, S. cerevisiae, triplicate retest | S. cerevisiae NALP1/ASC/caspase-1 growth, X-gal OD620, 72 h | inhibition, % at 10 µM | 0.61% of 280,000 active; in the data active means inhibition mostly above about 24%, no sharp cut-off; inactive means mostly below about 32%
# PfHsp90 yeast 2 = growth inhibition of PfHsp90-expressing yeast, primary screen, antimalarial PfHsp90 inhibitor project, S. cerevisiae, BacTiter-Glo luminescence, single point, set 2 | BacTiter-Glo ATP, 48 h; yeast lacking PDR1 and PDR3 efflux regulators | inhibition, % at 9.4 µM | 0.32% of 310,000 active | AID 504621, 2011;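 active means every replicate shows inhibition above about 80%, whatever the replicate mean, limit read from the data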;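 further: 0% = DMSO neutral controls and 100% = 20 µM radicicol positive controls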
# tim23-1 inh = growth inhibitors of tim23-1 mutant yeast, primary screen, luminescence, uHTS. S. cerevisiae tim23-1 growth, BacTiter-Glo luminescence, 24 h. inhibition, % at 20 µM. 1.3% of 330,000 active. AID 463212, 2010;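 active means growth inhibition of the mutant yeast at or above 50%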;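 further: temperature-sensitive mutant grown at 25 °C; plate controls were DMSO-treated mutant yeast for no effect and medium wells lacking yeast for full effect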
# NALP3 yeast inh = NALP3 inflammasome inhibitors in reconstituted yeast, primary screen, luminescence, uHTS; Yeast reconstituted NLRP3/ASC/caspase-1, beta-gal luminescence, 24 h; inhibition, % at 10 µM; 0.39% of 330,000 active;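 active means inhibition of 50% or more; inactive means inhibition below 50%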;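 further: plate controls were induced DMSO wells for no effect and uninduced yeast grown without galactose for full effect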
# tim10-1 inh = growth inhibitors of tim10-1 mutant yeast, primary screen, luminescence, uHTS. S. cerevisiae tim10-1 ts strain growth, BacTiter-Glo, 24 h. inhibition, % at 20 µM. 2.2% of 330,000 active;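 active means inhibition of at least 40%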;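 further: mutant grown at 25 °C; 0% = DMSO wells with yeast and 100% = wells holding no yeast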
# tim10-1 conf = growth inhibitors of tim10-1 mutant yeast, confirmation, single concentration, luminescence, S. cerevisiae. shares compounds with tim10-1 inh. 56% of 7,400 active. S. cerevisiae tim10-1 ts strain growth, BacTiter-Glo, 24 h. inhibition, % at 20 µM;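 active means inhibition of yeast growth at or above a set limit in either of two repeat tests at 20 µM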;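 further: tim10-1 mutant grown at permissive 25 °C to find synthetic lethal compounds; 0% = DMSO yeast wells and 100% = medium wells without yeast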
# An asterisk follows results filed as active; x = not tested or not shown. Shown are actives, neighbours in structure and some others; about 4.1% of the full set was active somewhere.
SMILES,TIM10 inh,NALP1 yeast inh,PfHsp90 yeast 2,tim23-1 inh,NALP3 yeast inh,tim10-1 inh,tim10-1 conf
CCOC(=O)n1c(=O)n(Cc2ccc(OC)cc2)c2ccccc21,20.8,11.7,13.2,49.4,4.1,49.6*,46.4*
COc1ccc(C2SCCN2S(=O)(=O)c2ccc(NC(C)=O)cc2)cc1 (stereo not drawn),31.6,-11.5,22.6,37.5,13.5,27.9,x
Cc1ccc(S(=O)(=O)Nc2cccc(S(=O)(=O)N3CCCC3)c2)cc1C,5.7,x,26.8,24.5,27.2,6.5,x
O=C(Nc1cccc(S(=O)(=O)NC2=NCCC2)c1)c1cc(=O)[nH]c2ccccc12,4.4,x,-10.3,4.1,17.9,7.6,x
Nc1c(C(=O)NC2CCCC2)sc2nc(-c3cccs3)ccc12,29.9,12.1,-2.6,22.4,10.4,40.2*,32.0*
NC(=O)c1cccc2ccccc12,1.6,-4.2,-25.6,-1.1,-3.7,0.8,x
CCOC(=O)C1=NN(c2ccccc2)C(=O)/C1=C\c1ccc(N(C)C)cc1,12.9,30.6,13.9,23.9,5.4,40.2*,19.9
S=c1[nH]nc(-c2ccco2)n1/N=C/c1cccc(Cl)c1Cl,32.4,47.5,-53.0,36.4,27.7,41.3*,33.4*
CN1C2CCC1CC(NC(=O)CSCc1ccc(Cl)cc1Cl)C2 (stereo not drawn),-5.4,6.2,-4.4,-50.4,20.0,-20.7,x
O=c1c2ccccc2oc2ccc(C#CC3(O)CCCCC3)cc12,20.7,x,-12.7,30.1,-16.8,45.0*,35.5*
C=C1CCN([C@H](C(=O)OCc2cccc(C)c2)C(C)C)S(=O)(=O)c2ccccc21,7.7,-4.8,9.3,18.7,-2.6,44.2*,8.3
O=C(CSc1cn[nH]n1)Nc1ccc(Cl)cc1Cl,5.2,-8.2,-11.3,3.9,1.8,-6.7,x
O=C(c1ccc(-c2ccccc2)cc1)N1CCN(c2ncccn2)CC1,29.6,32.4,-16.4,30.6,31.5,43.1*,24.9
CCOC(=O)c1c(NC(=O)/C=C/c2ccc(C)o2)sc(C)c1C,13.0,3.0,-15.1,14.0,3.7,45.8*,24.5
CCN(CC)C(=O)c1sc2nc(-c3cccs3)cc(-c3ccc(Cl)cc3)c2c1N,37.9,11.5,-12.6,34.0,14.5,57.7*,37.8*
CCN(C(=O)CN1C(=O)/C(=C/c2ccccc2)SC1=S)C1CCS(=O)(=O)C1 (stereo not drawn),2.4,15.7,10.4,2.8,22.9,3.4,x
Cc1ccc(Cl)cc1N(CC(=O)NC1CCCC1)C(=O)c1csnn1,0.6,4.9,-26.9,2.5,2.7,5.9,x
O=C1CC(Sc2cccs2)C(=O)N1c1ccccc1 (stereo not drawn),19.4,0.6,27.1,30.8,34.6,42.2*,40.2*
CC1=C(C(=O)N2CCc3ccccc32)C2(CCC(C)CC2)OC1=O (stereo not drawn),22.1,-1.3,9.0,27.9,-7.2,47.5*,33.0*
O=C(Nc1nnc(-c2ccccn2)o1)c1ccc(Br)cc1,14.3,9.9,-38.0,29.4,14.1,46.1*,28.6
Cc1cc(C(=O)Nc2nnc(C3CCCCC3)s2)no1,36.1,x,-4.9,47.0,-23.7,22.6,x
Cc1ccsc1CN1CC(=O)N(c2c(C)cccc2C)C1=S,23.5,4.1,x,38.9,29.5,45.2*,36.2*
COc1cccc(-c2nc3ccccc3c(=O)o2)c1,29.1,-9.2,-2.2,35.7,2.5,48.4*,42.0*
COc1ccc(-c2nc(NC(C)=O)sc2-c2ccccc2)cc1,26.4,-8.2,-15.7,42.2,2.2,41.7*,20.2
O=C(Nc1ccc(Cl)c(Cl)c1)C1CCN(C(=O)c2ccco2)CC1,13.6,x,x,11.6,-5.1,33.7,x
SMILES,TIM10 inh,NALP1 yeast inh,PfHsp90 yeast 2,tim23-1 inh,NALP3 yeast inh,tim10-1 inh,tim10-1 conf
Cc1ccnc(NC(=O)c2ccc(NS(=O)(=O)/C=C/c3ccccc3)cc2)c1,-4.1,x,0.7,20.7,16.8,11.2,x
COc1cccc(CN2C(=O)C(C)Oc3ccccc32)c1 (stereo not drawn),-2.2,12.3,-10.0,-2.9,3.5,9.9,x
CCCCNC(=O)CC(C(=O)N1CCc2ccccc21)n1ccnc1 (stereo not drawn),1.6,6.7,x,10.2,5.7,1.8,x
O=C(Nc1nc(-c2cc(F)ccc2F)cs1)C1=COCCO1,26.7,x,x,32.4,27.8,46.2*,29.9
COC(=O)C1=C(C)NC(=O)/C1=C\c1ccc2c(c1)OCO2,25.8,2.5,17.9,31.4,22.6,42.4*,26.5
Cc1ccc(CN(Cc2ccco2)C(=S)Nc2ccccc2C)cc1,10.1,15.7,10.8,10.4,18.4,42.2*,26.0
CCc1ccc(NC(=S)N(Cc2ccccc2)Cc2ccccn2)cc1,34.4,6.0,x,36.4,0.0,47.6*,35.4*
Cc1nc(-c2ccccn2)sc1C(=O)Nc1ccc(Cl)c(Cl)c1,35.2,7.8,4.5,-2.8,18.1,47.3*,29.2*
CC(=O)Nc1ccc2c(c1)Cc1c(F)cccc1-2,x,x,-9.4,x,x,x,x
CS(=O)(=O)c1ccc(S(=O)CC(=O)OCc2ccccc2)c([N+](=O)[O-])c1 (stereo not drawn),x,-2.5,-18.2,x,x,x,x
Cc1csc(NC(=O)CCn2c(=O)oc3ccc(Cl)cc32)n1,-10.2,6.5,-3.0,7.0,-1.8,43.4*,-44.5
Cc1cccc(NC(=O)COc2coc(CN3CCN(c4ccccc4)CC3)cc2=O)c1,9.8,x,x,18.3,17.9,22.4,x
O=C(Oc1ccccc1O)c1cccc2ccccc12,21.5,-9.6,x,42.5,38.9,47.4*,33.7*
Cc1ccc(NC(=O)C(=O)c2c[nH]c3ccccc23)cc1,-13.8,13.4,-2.7,10.3,39.5,-7.0,x
Cc1cc(OCCOc2cccc3cccnc23)cc(C)c1Cl,24.8,13.7,-29.9,3.0,25.8,41.3*,4.0
CC(NC(=O)/C(C#N)=C/c1ccc(N2CCOCC2)cc1)c1ccccc1 (stereo not drawn),21.8,12.3,-78.3,32.9,23.9,17.6,x
COc1ccc(C(=O)c2coc3ccc(OC(C)=O)cc23)cc1,1.6,15.2,-20.7,35.1,44.4,31.3,x
CC(C)NS(=O)(=O)c1ccc(Oc2ncc(C(F)(F)F)cc2Cl)cc1,8.2,26.1,-70.6,19.7,8.5,48.8*,25.6
